Unmarked numbers belong to inactive results. For part of these data: Measured potencies and affinities stand elsewhere. Activity calls are given as the source filed them. The rule behind the calls is not given here.
Tests used:
[1] = Ebola virus entry assay, green fluorescence channel
[2] = Ebola virus entry assay, blue channel fluorescence
[3] = Ebola virus entry assay, ratio channel
[4] = Ebola virus entry assay, reporter ratio channel; Channel type: primary
Throughout, for efficacy: 0% is about no effect.

SMILES	efficacy [1] [%]	AC50 [2]	AC50 [3]	AC50 [4]	outcome [2]	outcome [3]	outcome [4]
CCCCN(CCCC)CCC(O)c1cc2c(Cl)cc(Cl)cc2c2cc(C(F)(F)F)ccc12 (configuration not stated)	131	7.94 µM (active)	4.47 µM (active)	4.47 µM (active)	–	–	–
O=C1C(c2[nH]c3ccccc3c2O)=Nc2ccccc21	51.6	–	–	–	inactive	inactive	inactive
CN1CCN(CCCN2c3ccccc3Sc3ccc(S(=O)(=O)N(C)C)cc32)CC1	146	2.51 µM (active)	2.24 µM (active)	2.24 µM (active)	–	–	–
O=C(Nc1ccccc1)OCC(CN1CCCCC1)OC(=O)Nc1ccccc1 (configuration not stated)	31.7	10 µM (active)	10 µM (active)	10 µM (active)	–	–	–
N/C(=N\N=C\c1ccc(Cl)cc1)N/N=C/c1ccc(Cl)cc1	-188	39.8 µM (active)	–	39.8 µM (active)	–	inactive	–
CC(NCCC(c1ccccc1)c1ccccc1)c1ccccc1 (configuration not stated)	-189	2 µM (active)	2.51 µM (active)	2.51 µM (active)	–	–	–
c1ccc2c(c1)CCc1ccccc1N2	-29.2	17.8 µM (active)	–	–	–	inactive	inactive
Cc1nc2ccccc2n1Cc1ccc(Cl)cc1	42.7	–	–	–	inactive	inactive	inactive
CN(C)CCCOC1(Cc2ccccc2)CCCCCC1	64.1	17.8 µM (active)	14.1 µM (active)	14.1 µM (active)	–	–	–
Cc1ccc(/C(=C\CN2CCCC2)c2ccccn2)cc1	48.9	31.6 µM (active)	28.2 µM (active)	28.2 µM (active)	–	–	–
CCC(=O)c1ccc2c(c1)N(CCCN(C)C)c1ccccc1S2	153	20 µM (active)	17.8 µM (active)	17.8 µM (active)	–	–	–
CCOC(=O)N1CCC(Nc2ccc(Cl)cc2N)CC1	119	39.8 µM (active)	–	39.8 µM (active)	–	inactive	–
CC(C(O)c1ccc(O)cc1)N1CCC(Cc2ccccc2)CC1 (configuration not stated)	92.8	17.8 µM (active)	28.2 µM (active)	28.2 µM (active)	–	–	–
CCCCCCCCCCCCCCCC[n+]1ccccc1	-209	20 µM (active)	14.1 µM (active)	14.1 µM (active)	–	–	–
Oc1ccc(CCNCCCCCCNCCc2ccccc2)cc1O	30.5	1.12 µM (active)	1 µM (active)	1 µM (active)	–	–	–
O=C1[C@H]2CCCC[C@H]2C(=O)N1CCCCN1CCN(c2nsc3ccccc23)CC1	104	20 µM (active)	17.8 µM (active)	17.8 µM (active)	–	–	–
CN1CCCC(CC2c3ccccc3Sc3ccccc32)C1 (configuration not stated)	-153	5.62 µM (active)	3.16 µM (active)	3.16 µM (active)	–	–	–
c1cc(CN2CCCCC2)cc(OCCCNc2nc3ccccc3s2)c1	69.1	12.6 µM (active)	12.6 µM (active)	12.6 µM (active)	–	–	–

Source: PubChem BioAssay (NCATS)
